Measured values as given in PubChem BioAssay (EPA / NIEHS).
Active and inactive are the calls of the source. Rule for the calls: active = hit-call score of the fitted dose curve at least 0.9, where 1 is the maximum; inactive = score below 0.9.

Experiments:
[1] = read-out: Urokinase-type plasminogen activator receptor (uPAR), PLAUR (gene 5329); test: BSK_4H_uPAR: BioMAP Diversity Plus: 4H Assay for Urokinase-type plasminogen activator receptor (uPAR) Biomarker Activity (AID 2283030); conditions: primary human endothelial cells (HUVEC); actives raise or lower the signal
Summary of the method: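 HUVEC, 24 h post-dose; uPAR by ELISA; bidirectional fit vs DMSO baseline.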

[2] = read-out: Vascular endothelial growth factor receptor 2 (Homo sapiens) (UniProt P35968); test: BSK_4H_VEGFRII: BioMAP Diversity Plus: 4H Assay for Vascular endothelial growth factor receptor 2 (VEGFR2) Biomarker Activity (AID 2283031); conditions: primary human endothelial cells (HUVEC); actives raise or lower the signal;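 for AC50: cell-surface VEGFR2 protein level quantified by ELISA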
Summary of the method: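 HUVEC (human primary), 4H system; 24 h post-dose; VEGFRII by ELISA; bidirectional curve fit vs DMSO baseline; gain or loss of signal scored.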

[3] = read-out: Human Leukocyte Antigen - DR isotype (HLADR), HLA-DRA (gene 3122); test: BSK_BE3C_HLADR: BioMAP Diversity Plus: BE3C Assay for Human Leukocyte Antigen - DR isotype (HLADR) Biomarker Activity (AID 2283032); conditions: primary human bronchial epithelial cells; actives raise or lower the signal
Summary of the method: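 Signal came from an ELISA for HLA-DR in human bronchial epithelial primary cells harvested 24 h after treatment; gain- and loss-of-signal fitting used DMSO controls as reference.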

[4] = read-out: Vascular cell adhesion molecule 1 (VCAM1), VCAM1 (gene 7412); test: BSK_4H_VCAM1: BioMAP Diversity Plus: 4H Assay for Vascular cell adhesion molecule 1 (VCAM1) Biomarker Activity (AID 2283033); conditions: primary human endothelial cells (HUVEC); actives raise or lower the signal
Summary of the method: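 Endpoint derived from bidirectional fitting against DMSO controls of VCAM-1 ELISA signal in umbilical vein endothelial cells sampled at 24 h following treatment.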

[5] = read-out: Interferon-gamma inducible Protein 10 (IP10), CXCL10 (gene 3627); test: BSK_BE3C_IP10: BioMAP Diversity Plus: BE3C Assay for Interferon-gamma inducible Protein 10 (IP10) Biomarker Activity (AID 2283034); conditions: primary human bronchial epithelial cells; actives raise or lower the signal
Summary of the method: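 Using primary human bronchial epithelial cultures, the assay captures IP-10 by ELISA one day (24 h) after exposure. Parallel SRB staining of total protein flags overt cytotoxicity. Fits run bidirectionally relative to DMSO.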

[6] = read-out: Monokine induced gamma interferon (MIG), CXCL9 (gene 4283); test: BSK_BE3C_MIG: BioMAP Diversity Plus: BE3C Assay for Monokine induced gamma interferon (MIG) Biomarker Activity (AID 2283035); conditions: primary human bronchial epithelial cells; actives raise or lower the signal
Summary of the method: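 MIG level was determined by ELISA after 24 h chemical treatment of primary human bronchial epithelial cells. Values were fitted bidirectionally with DMSO as the negative control and activity baseline.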

[7] = read-out: Transforming growth factor beta 1 (TGFb1), TGFB1 (gene 7040); test: BSK_BE3C_TGFb1: BioMAP Diversity Plus: BE3C Assay for Transforming growth factor beta 1 (TGFb1) Biomarker Activity (AID 2283036); conditions: primary human bronchial epithelial cells; actives raise or lower the signal
Summary of the method: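 In this human primary bronchial epithelial system, an ELISA quantified TGF-b1 one day after dosing. Endpoint changes in either direction were fitted relative to DMSO.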

[8] = read-out: urokinase plasminogen activator (uPA), PLAU (gene 5328); test: BSK_BE3C_uPA: BioMAP Diversity Plus: BE3C Assay for urokinase plasminogen activator (uPA) Biomarker Activity (AID 2283038); conditions: primary human bronchial epithelial cells; actives raise or lower the signal
Summary of the method: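 ELISA read-out of uPA in human lung primary bronchial epithelial cultures, 24 h post-dosing. Gain or loss of signal fitted bidirectionally relative to DMSO baseline; cytotoxicity checked in parallel cultures via SRB total protein stain.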

[9] = read-out: Urokinase-type plasminogen activator receptor (uPAR), PLAUR (gene 5329); test: BSK_BE3C_uPAR: BioMAP Diversity Plus: BE3C Assay for Urokinase-type plasminogen activator receptor (uPAR) Biomarker Activity (AID 2283039); conditions: primary human bronchial epithelial cells; actives raise or lower the signal
Summary of the method: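 A uPAR ELISA serves as the readout, taken 24 h after treating primary human bronchial epithelial cells. Responses in either direction are fitted against DMSO, which defines baseline activity.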

[10] = read-out: Plasminogen activator inhibitor-1 (PAI1), SERPINE1 (gene 5054); test: BSK_BE3C_PAI1: BioMAP Diversity Plus: BE3C Assay for Plasminogen activator inhibitor-1 (PAI1) Biomarker Activity (AID 2283037); conditions: primary human bronchial epithelial cells; actives raise or lower the signal
Summary of the method: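 PAI-1 biomarker levels in treated human bronchial epithelial cells are determined by ELISA at 24 h. Both increases and decreases relative to DMSO are fitted.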

Measured: AC50

O=c1n(Cl)c(=O)n(Cl)c(=O)n1Cl
not listed: [10]
inactive: all other assays above

Clc1cccc(C(Cl)(Cl)Cl)n1
inactive: all assays above

C=C(C)CN(CC)c1c([N+](=O)[O-])cc(C(F)(F)F)cc1[N+](=O)[O-]
inactive: all assays above

Cc1ccc(N=CN(C)C=Nc2ccc(C)cc2C)c(C)c1
inactive: [9]
active: [1] 37.5 µM | [2] 26 µM | [3] 26.7 µM | [4] 29.5 µM | [5] 30.5 µM | [6] 33.3 µM | [7] 34.1 µM | [8] 35.4 µM

CCCCC(C#N)(Cn1cncn1)c1ccc(Cl)cc1 (stereo not given)
inactive: all assays above

CCC(C)n1c(=O)[nH]c(C)c(Br)c1=O (stereo not given)
inactive: all assays above

COCC(C)N(C(=O)CCl)c1c(C)csc1C (stereo not given)
not listed: [10]
inactive: all other assays above

CCOc1nc(F)cc2nc(S(=O)(=O)Nc3c(Cl)cccc3Cl)nn12
active: [3] 27.9 µM | [5] 31.4 µM | [10] 20.9 µM
not listed: [2]
inactive: all other assays above

Nc1c(Cl)c(Cl)nc(C(=O)O)c1Cl
not listed: [10]
inactive: all other assays above

CCN(CC)c1nc(C)cc(OP(=S)(OC)OC)n1
active: [3] 20 µM
inactive: all other assays above

CNC(=O)N(C)c1nnc(C(C)(C)C)s1
not listed: [10]
inactive: all other assays above

CCNC(=O)NC(=O)C(C#N)=NOC
not listed: [2]
inactive: all other assays above

CC1(C)CON(Cc2ccccc2Cl)C1=O
active: [7] 37.2 µM
not listed: [10]
inactive: all other assays above

CCOc1cc(C(C)(C)C)ccc1C1COC(c2c(F)cccc2F)=N1 (stereo not given)
active: [1] 33 µM | [3] 14.3 µM | [4] 37.4 µM | [5] 16.3 µM | [10] 19 µM | [8] 20 µM | [9] 6.6 µM
inactive: [6] | [7]

CC1(C)C(C(=O)OC(C#N)c2cccc(Oc3ccccc3)c2)C1(C)C (stereo not given)
not listed: [10]
inactive: all other assays above

CCSC(=O)N1CCCCCC1
inactive: all assays above

COc1ccc(-c2ccccc2)cc1NNC(=O)OC(C)C
inactive: all assays above
